Shown are actives, neighbours in structure and some others; about 19% of the full set was active somewhere.
TDP1 cell noCPT – qHTS for Inhibitors of human tyrosyl-DNA phosphodiesterase 1 (TDP1): qHTS in cells in absence of CPT; DT40 Tdp1-/- hTDP1 cells, no CPT, ATP luminescence, 48 h; Potency, µM (titrated, usually from 46.2 µM), inactives show at the top dose activity change, negative = growth inhibition, most hits filed as inhibitors; hit rate 15% among 420,000; AID 686978, 2013; further: potency means the concentration at half of the fitted maximal effect; nearly all actives have a fitted effect of over 55% in size
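Growth of hTDP1-complemented DT40 Tdp1-knockout cells is measured by ATP luminescence after at least 48 hr compound exposure at 37 °C, with DMSO substituting for the 20 nM CPT used in the parallel screen.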
HT1080 IDH1KD tx – qHTS for induction of synthetic lethality in tumor cells producing 2HG: qHTS for the HT-1080-IDH1KD cell line. AID 686971, 2013. hit rate 2% among 360,000. HT-1080 IDH1 knockdown viability, ATP luminescence, 48 h. Potency, µM (doses to about 46.1 µM), without a hit: top-dose activity, negative = toxicity, most hits filed as cytotoxic;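 further: potency means the concentration at half of the fitted maximal effect; 0% = DMSO wells and -100% = cell-free medium wells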
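% activity derives from luminescence (CellTiter-Glo), normalised to DMSO and no-cell wells. HT-1080-IDH1KD cells, 750/well, had 48 h compound exposure at 37 °C.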
HT1080NT lethal – qHTS for induction of synthetic lethality in tumor cells producing 2HG: qHTS for the HT-1080-NT fibrosarcoma cell line; HT-1080-NT fibrosarcoma viability, CellTiter-Glo ATP luminescence, 48 h; hit rate 1.6% among 360,000; AID 686970, 2013; Potency, µM (doses to about 46.1 µM), for the others: at the highest dose activity, negative = less viability, usual class: cytotoxic;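 further: NT is the 2HG producing partner of a matched IDH1 knockdown line; potency means the concentration at half of the fitted maximal effect; 0% = DMSO-treated cells and -100% = media-only wells without cells; nearly all actives have a fitted effect of over 55% in size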
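HT-1080-NT; 750 cells/well; 5% FBS RPMI; 48 h compound, 37 degrees C; CellTiter-Glo luminescence; curve fitting and curve-class assignment.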
DT40 TDP1 CPT – qHTS for Inhibitors of human tyrosyl-DNA phosphodiesterase 1 (TDP1): qHTS in cells in presence of CPT. chicken DT40 Tdp1-/-;hTDP1 cells + 20 nM CPT, ATP luminescence, 48 h. hit rate 12% among 420,000. Potency, µM (titrated, usually from 46.2 µM), for inactives: at the highest dose activity change, negative = growth inhibition, actives largely listed as inhibitors. AID 686979, 2013; further: potency means the concentration at half of the fitted maximal effect; nearly all actives have a fitted effect of over 55% in size
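Chicken DT40 Tdp1-/- cells complemented with human TDP1, 400 cells/well, exposed to compounds plus 20 nM camptothecin for at least 48 h at 37 C; viability read as ATP content by CellTiter-Glo luminescence.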
IL1B secr inh – qHTS for Inhibitors of Inflammasome Signaling: IL-1-beta AlphaLISA Primary Screen; THP-1 LPS/ATP IL-1B secretion, AlphaLISA, 16 h; stronger effect = lower value; activity change, % at 57.5 µM; hit rate 4.7% among 360,000; AID 743279, 2014; in the data active means activity change below about -50%; inconclusive means mostly about -30% to -49%
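THP-1 cells pretreated 1 hr with compounds (up to 57.5 uM final), then stimulated with LPS (250 ng/mL final) plus ATP (1.25 mM final); secreted IL-1B measured by AlphaLISA after 16 hr, decreased signal indicating inhibition.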
An asterisk follows results filed as active. Unless noted, the call rests on the fitted dose curve; in most records, active means well fitted curve in the direction sought with a large enough effect; inconclusive means small, poorly fitted or top-dose-only effect, or another doubt; inactive means no such curve, though single readings can be large; an effect the other way counts as inactive or inconclusive. Unless noted, on the % scale 0 is the no-effect control and ±100 the full control effect.

For Cc1ccccc1Cn1c(=O)n(C)c(=O)c2sccc21 the results were TDP1 cell noCPT -24.5%, HT1080 IDH1KD tx -10.3%, HT1080NT lethal 15.6%, DT40 TDP1 CPT -4.3% and IL1B secr inh 15.6.
CN(C)c1nc(SCCOC(=O)c2ccccc2)nc(N(C)C)n1 was read as TDP1 cell noCPT -0.3%, HT1080 IDH1KD tx 6.8%, HT1080NT lethal 2.8%, DT40 TDP1 CPT -22.6% and IL1B secr inh 13.5.
`CCN(CC)S(=O)(=O)c1cccc(NC(=O)c2ccc(Sc3nncn3C)c([N+](=O)[O-])c2)c1` gave TDP1 cell noCPT 23.1µM*, HT1080 IDH1KD tx 0.7%, HT1080NT lethal 5.1%, DT40 TDP1 CPT 16.4µM* and IL1B secr inh -9.0.
Screening Cc1cc(Cl)ccc1OCC(=O)NC1CCCC1 returned TDP1 cell noCPT 12.6µM*, HT1080 IDH1KD tx -9.7%, HT1080NT lethal inconclusive, DT40 TDP1 CPT 11.6µM* and IL1B secr inh -84.9*.
For COc1ccc(-c2noc(-c3ccoc3C)n2)cc1 the results were TDP1 cell noCPT 18.4µM*, HT1080 IDH1KD tx -11.4%, HT1080NT lethal -3.2%, DT40 TDP1 CPT inconclusive and IL1B secr inh 25.4.
`COc1ccc(CC(N)c2csc(NC(=O)c3cc(C(C)(C)C)oc3C)n2)cc1` (stereo unspecified) gave TDP1 cell noCPT inconclusive, HT1080 IDH1KD tx 20.6µM*, HT1080NT lethal 20.6µM*, DT40 TDP1 CPT 23.1µM* and IL1B secr inh -56.7*.
`Cc1nnc(SCC(=O)Nc2cc(S(C)(=O)=O)ccc2Cl)n1Cc1ccccc1` gave TDP1 cell noCPT -16.7%, HT1080 IDH1KD tx 4.2%, HT1080NT lethal 13.0%, DT40 TDP1 CPT -1.6% and IL1B secr inh 18.8.
Screening CC(C)(c1ccc(O)cc1)c1ccc(O)c(C(=O)O)c1 returned TDP1 cell noCPT -13.8%, HT1080 IDH1KD tx -0.3%, HT1080NT lethal -0.2%, DT40 TDP1 CPT 2.3% and IL1B secr inh 6.3.
CCOc1ccc(NC(=O)c2nc(S(=O)(=O)Cc3ccc(C)cc3)ncc2Cl)cc1 was read as TDP1 cell noCPT 0.631µM* and DT40 TDP1 CPT 0.794µM*.
CCCCN1C(=O)c2[nH]nc(-c3ccccc3O)c2C1c1ccc(OCc2ccccc2)c(OC)c1 (stereo unspecified) was read as TDP1 cell noCPT 20.6µM* and DT40 TDP1 CPT inconclusive.
Screening COc1ccc(Br)cc1CN(C)CC(=O)NCc1ccc(F)cc1 returned TDP1 cell noCPT 18.4µM*, HT1080 IDH1KD tx -9.5%, HT1080NT lethal -8.9%, DT40 TDP1 CPT inconclusive and IL1B secr inh inconclusive.
Cc1ccc(C)c(N2CCN(C(=O)C3CCN(C(=O)c4cc5sccc5n4C)CC3)CC2)c1 was read as TDP1 cell noCPT 8.2µM* and DT40 TDP1 CPT 9.2µM*.
Cc1cccc(N(Cc2ccccc2)C(=O)C2CCN(C(=O)c3ccccc3C)CC2)c1 was read as TDP1 cell noCPT 5.8µM*, HT1080 IDH1KD tx -10.0%, HT1080NT lethal -1.4%, DT40 TDP1 CPT 11.6µM* and IL1B secr inh 0.0.
For Cc1ccc(S(=O)(=O)N2CCCCC2)cc1NC(=O)COc1ccccc1 the results were TDP1 cell noCPT inconclusive, HT1080 IDH1KD tx -21.7%, HT1080NT lethal -20.6%, DT40 TDP1 CPT inconclusive and IL1B secr inh 14.3.
For CCCSc1oc(-c2cccs2)nc1S(=O)(=O)c1ccc(C)cc1 the results were TDP1 cell noCPT inconclusive and DT40 TDP1 CPT 18.4µM*.
CCOc1ccc(NC(=O)CCn2nc(C)c(S(=O)(=O)N3CCCCC3)c2C)cc1 was read as TDP1 cell noCPT inconclusive, HT1080 IDH1KD tx 11.5%, HT1080NT lethal 6.7%, DT40 TDP1 CPT inconclusive and IL1B secr inh 27.3.
CCCN(Cc1cccs1)C(=O)Nc1ccccc1C was read as TDP1 cell noCPT inconclusive and DT40 TDP1 CPT -27.4%.
CCCn1c(=N)n(CC(=O)c2ccc([N+](=O)[O-])cc2)c2ccccc21 was read as TDP1 cell noCPT 23.1µM*, HT1080 IDH1KD tx -17.5%, HT1080NT lethal -17.1%, DT40 TDP1 CPT inconclusive and IL1B secr inh -52.9*.
O=C(Nc1ccc2c(c1)OCO2)c1ccc2nc([C@@H]3O[C@H](CO)[C@H](O)[C@H](O)[C@H]3O)[nH]c2c1 was read as TDP1 cell noCPT 0.0%, HT1080 IDH1KD tx 1.0%, HT1080NT lethal 12.2%, DT40 TDP1 CPT -20.2% and IL1B secr inh 32.1.
Screening Nc1ccn(C(C=O)CC(C=O)CO)c(=O)n1 (stereo unspecified) returned TDP1 cell noCPT -5.6%, HT1080 IDH1KD tx 6.5%, HT1080NT lethal 12.9%, DT40 TDP1 CPT -17.0% and IL1B secr inh -0.5.
For COc1cc2c(cc1NC(=O)CN(C)Cc1ccc(OC)c(OC)c1)oc1ccccc12 the results were TDP1 cell noCPT 16.4µM*, HT1080 IDH1KD tx inconclusive, HT1080NT lethal inconclusive, DT40 TDP1 CPT 16.4µM* and IL1B secr inh -24.7.
`CCOC(=O)C1CCN(c2cc(C)nc3c(-c4ccccc4OC)c(C)nn23)CC1` gave TDP1 cell noCPT 18.4µM* and DT40 TDP1 CPT 18.4µM*.
Screening COc1ccc(N(C(=O)c2cccnc2)S(=O)(=O)c2ccc(F)cc2)cc1 returned TDP1 cell noCPT inconclusive, HT1080 IDH1KD tx 2.1%, HT1080NT lethal 11.6%, DT40 TDP1 CPT -27.4% and IL1B secr inh 12.9.
`O=C(N/N=C\c1ccc(CNS(=O)(=O)c2ccc(Cl)cc2)o1)C(=O)Nc1ccc(Oc2ccccc2)cc1` gave TDP1 cell noCPT 6.51µM*, HT1080 IDH1KD tx -0.5%, HT1080NT lethal 1.6%, DT40 TDP1 CPT 2.91µM* and IL1B secr inh 4.0.
`C=C(C)CN(CC)C(=O)CSc1nc(O)cc(=O)n1C1CCCC1` gave TDP1 cell noCPT 11.0%, HT1080 IDH1KD tx 0.9%, HT1080NT lethal -4.9%, DT40 TDP1 CPT 1.1% and IL1B secr inh -14.9.
Cc1ccc2nc(-c3ccc(F)cc3)c(CC3CCCCC3)n2c1 was read as TDP1 cell noCPT inconclusive, HT1080 IDH1KD tx -14.0%, HT1080NT lethal -2.0%, DT40 TDP1 CPT inconclusive and IL1B secr inh 15.5.
